# Screens: PubChem BioAssay, National Center for Advancing Translational Sciences (NCATS)
# Pf growth 96h – Primary qHTS for delayed death inhibitors of the malarial parasite plastid, 96 hour incubation. P. falciparum luciferase reporter growth, 96 h. Potency, µM (series often up to 28.7 µM), for inactives: top-dose activity change, negative = inhibition, actives largely listed as inhibitors. hit rate 6.9% among 320,000. AID 504834, 2011; note: potency is the fitted concentration of half-maximal effect; % is set by controls: 0 for no effect and ±100 for the full control effect
#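 P. falciparum expressing integrated firefly luciferase grown in erythrocytes (2% hematocrit, 0.05% parasitemia final) with compounds for 96 hours at 37 C, 5% CO2. Growth inhibition read as loss of luminescence after adding luciferase detection reagent.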
# HCV inh – qHTS Assay for Inhibitors of Hepatitis C Virus (HCV); Huh7.5.1 HCVcc-Cre infection, luciferase reporter, 44 h; Potency, µM (series often up to 41.8 µM), for the others: at the top dose activity change, negative = inhibition, actives largely listed as inhibitors; hit rate 3.4% among 340,000; note: potency is the fitted concentration of half-maximal effect; % is set by controls: 0 for no effect and ±100 for the full control effect
#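 Reporter virus HCVcc-Cre (~0.5 moi) infects cells exposed to compound; seeding density 1,000 cells/well with 4 h settling beforehand. Luminescence, 15 sec read, taken 44 h post-infection following a 15 min RT substrate incubation.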
# Cycloheximide cs – Cycloheximide Counterscreen for Small Molecule Inhibitors of Shiga Toxin; cell reporter, cycloheximide protein synthesis inhibition counterscreen; max response, %; hit rate 12% among 300,000; AID 2314, 2010; in the data active = max response mostly above about 13%, no sharp cut-off; inactive = mostly below about 14%; note: read at 38.3 µM for the half of the compounds with a filed dose; 0% is about no effect
# Shiga toxin inh – A qHTS for Small Molecule Inhibitors of Shiga Toxin; Vero cells, Shiga toxin protein synthesis inhibition reporter; inhibition, % at 38.7 µM; hit rate 9.2% among 290,000; AID 2315, 2010; in the data active = inhibition mostly above about 28%, no sharp cut-off; inactive = mostly below about 43%; note: 0% is about no effect
# Pf growth 48h – Primary qHTS for delayed death inhibitors of the malarial parasite plastid, 48 hour incubation. Potency, µM (top dose mostly 28.7 µM), inactives show at the highest dose activity change, negative = inhibition, actives largely listed as inhibitors. P. falciparum luciferase growth in erythrocytes, 48 h. hit rate 5.9% among 310,000; note: potency is the fitted concentration of half-maximal effect; % is set by controls: 0 for no effect and ±100 for the full control effect
#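 Here the parasites carry a stable luciferase gene and grow inside erythrocytes in Albumax-based RPMI medium with compound for one erythrocytic cycle. Activity is scored as loss of luminescent signal.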
# HCMV inh – qHTS Assay for inhibitors of the human cytomegalovirus (HCMV); AID 1259415, 2018; HFF cells, HCMV-luciferase reporter, 72 h; hits give low values; activity change, negative = inhibition, % at 57.5 µM; hit rate 4.5% among 410,000; in the data active = activity change below about -60%; inconclusive = no clear call, values can overlap the other calls; inactive = above about -39%; note: % is set by controls: 0 for no effect and ±100 for the full control effect
#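 Human foreskin fibroblasts infected with luciferase-reporter HCMV at MOI 1 PFU/cell, compounds at two doses. Luciferase measured 72 h post infection; normalized to buffer-only basal and Salinomycin (10uM) controls.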
# Numbers without * were called inactive; ? = inconclusive; / = no result given; + = active, no number; ! = not confirmed by another sample; [ ] = dose if it differs, or a comment. In the library only some 21% were active in any assay of this set; here they are far more common. Unless noted, calls come from the whole dose curve; as a rule, active = well fitted inhibition curve with a large enough effect; inconclusive = small, poorly fitted or top-dose-only effect, or another doubt; inactive = no such curve, though single readings can be large or run the other way.
SMILES,Pf growth 96h,HCV inh,Cycloheximide cs,Shiga toxin inh,Pf growth 48h,HCMV inh
CC(C)Cc1ccc(C(C)C(=O)Nc2cccnc2)cc1 (stereo not drawn),-8%,3.2µM*,6,/,?,-78*
O=C(CSc1ccc2c(c1)OCCO2)Nc1ccc(Br)cn1,24%,?,9,-5,5%,31
CCn1c2ccccc2c2cc(/C=N/NC(=O)c3ccccc3C)ccc21,-5%,5.6µM*,5,-4,?,-23
Nc1c(Cl)ncnc1NCc1ccccc1,0.41µM*,?,-3,-2,-11%,?
COc1ccc(C(=O)O/N=C(\N)c2cccc(C)c2)cc1OC,?,?,36*,45*,59%,-17
O=C1CN(C(=O)CSc2nnc(Nc3ccccc3)s2)c2ccccc2N1,?,0%,-1,-6,-18%,-25
CC(C)CC(=O)NC(=S)NNC(=O)c1ccc(NC(=O)C2CCCCC2)cc1,13µM*,?,-1,-5,?,?
Cc1ccc(NC(=O)c2ccc(S(=O)(=O)N3CCCC3)cc2)nc1,-6%,-1%,/,/,?,-9
Cc1ccc(Cl)cc1N1CCN(C(=O)Cn2ncc3c([nH]c4ccccc43)c2=O)CC1,/,/,/,/,/,7
Cc1ccc(C)c(CNC(=O)CCn2cccn2)c1,/,/,/,/,/,33
N#Cc1ccc(OCc2nnc(SCC(=O)N3CCCc4ccccc43)n2-c2ccccc2)cc1,3.3µM*,-8%,0,-12,15µM*,-3
O=C(C1=NNCC1c1ccccc1)C1CO1 (stereo not drawn),?,11%,1,14,-26%,-69*
O=S(=O)(c1ccc2nc(Nc3ccc(Br)cc3F)ccc2c1)N1CCCCC1,/,/,/,/,/,-4
COc1ccc(-c2ccc(-c3noc(-c4ccccc4F)n3)c(OC)n2)cc1,11%,-15%,3,-13,22%,-21
COc1cc(C(=O)N2CCN(C(=O)c3cc(-c4ccc(Br)cc4)n[nH]3)CC2)cc(OC)c1OC,-16%,-7%,13,25,?,1
Nc1nn(S(=O)(=O)c2cccc3nsnc23)cc1-c1ccc(Br)cc1,/,10µM*,-1,-11,?,-9
c1ccc(CNc2ncnc3ccccc23)cc1,-8%,?,-2,-9,?,-97*!
CCOC(=O)Cn1nnnc1CN(Cc1cccs1)Cc1cc2cc(C)ccc2[nH]c1=O,/,27%,1,-5,-15%,-26
Cn1c(-c2ccccc2)cnc1N,?,-8%,29*,35,?,68
O=C1C2CCCN2c2ccc(S(=O)(=O)N3CCOCC3)cc2N1Cc1cccc(C(F)(F)F)c1 (stereo not drawn),0.52µM*,/,-3,-9,1µM*,/
Cn1nccc1C(=O)N1CCCC(N2CCN(c3cccc(C(F)(F)F)c3)CC2)C1 (stereo not drawn),9%,/,2,-5,-24%,-14
Cc1c(-n2c(SCC(=O)NC(C)C(C)C)nc3ccccc3c2=O)c(=O)n(-c2ccccc2)n1C (stereo not drawn),2%,11%,-2,-5,-8%,-27
CC(C)(O)P(=O)(O)CCc1ccccc1,-3%,24%,-2,-1,?,73
Cc1nccn1CC(=O)c1ccc(O)c(O)c1,?,17%,/,/,25%,12
COc1cc(/C=N/NC(=O)c2[nH]nc3c2CCc2ccccc2-3)ccc1O,?,1%,7,12,55%,-1
CC(=O)Nc1nnc(CSCc2ccccc2F)s1,8%,7%,23*,28,13%,54
COc1cc(OC)c(OC)cc1/C=C/C(=O)c1ccc(NS(=O)(=O)c2ccc(C)cc2)cc1,13µM*,?,-3,11,9.3µM*,-78*
